# Values without a mark were called inactive. Active and inactive are the calls of the source. Rule as the data show it, unless noted: active = inhibition above about 44%; inactive = the rest.
# Target: Nuclear receptor subfamily 5 group A member 2 (Homo sapiens) (UniProt O00482)
# Assay: LRH-1 (NR5A2) inverse agonists, retest, confirmation, cell-based, luminescence (AID 651613; in the data active = inhibition above about 42%;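 also: HEK293T cells co-transfected with LRH-1 and StAR promoter luciferase reporter; 0% = vehicle wells and 100% = parental cells lacking receptor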)
# Settings: cell-based LRH-1 luciferase reporter, inverse agonism; at 3.6 µM; hits give high values
# Nuclear receptor subfamily 5 group A member 2 (Homo sapiens), sequence (O00482 whole entry, looked up): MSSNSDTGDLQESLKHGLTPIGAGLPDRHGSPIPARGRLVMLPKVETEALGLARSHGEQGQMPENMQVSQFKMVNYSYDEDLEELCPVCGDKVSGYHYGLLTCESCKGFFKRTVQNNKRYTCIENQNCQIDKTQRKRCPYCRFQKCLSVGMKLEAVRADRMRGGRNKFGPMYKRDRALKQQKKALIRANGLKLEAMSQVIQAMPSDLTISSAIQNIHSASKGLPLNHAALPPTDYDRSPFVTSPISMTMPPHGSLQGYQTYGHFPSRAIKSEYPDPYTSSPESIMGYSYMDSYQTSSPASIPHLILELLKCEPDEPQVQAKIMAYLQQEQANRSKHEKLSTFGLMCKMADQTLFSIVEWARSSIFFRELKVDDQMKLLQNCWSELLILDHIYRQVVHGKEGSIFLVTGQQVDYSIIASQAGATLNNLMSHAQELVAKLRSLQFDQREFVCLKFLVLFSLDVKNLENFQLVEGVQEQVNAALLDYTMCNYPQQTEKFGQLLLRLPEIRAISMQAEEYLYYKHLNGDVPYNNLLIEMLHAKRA
row,SMILES,inhibition
1,Cn1nnnc1Sc1ncnc2scc(-c3ccc(-c4ccccc4)cc3)c12,33.6%
2,C=CCOc1ccccc1CN(C(=O)CCl)c1ccc2c(c1)OCO2,68.8% (active)
3,CCc1cc(=O)oc2cc3occ(-c4ccc(OC)c(F)c4)c3cc12,75% (active)
4,N#CCSc1ccccc1NC(=O)CN1C(=O)C2CC=CCC2C1=O (stereo not drawn),58.1% (active)
5,C#CCN(C[C@@H]1[C@@H](OC(=O)NCC2CCCCC2)[C@@H](OC(=O)NCC2CCCCC2)Cn2c(=O)ccc(=O)n21)S(=O)(=O)c1ccc(C)cc1,62.4% (active)
6,O=C(CSc1nc2ccc(F)cc2c(=O)n1-c1ccccc1)Nc1ccc2c(c1)CCC2,43.3% (active)
7,O=[N+]([O-])c1ccc(Sc2nnnn2-c2ccccc2)c(Cl)c1,25.6%
8,Cc1cc2nc(C3CCCCC3)c(Cc3ccsc3)n2c(C)c1Br,36.2%

# Target: Steroidogenic factor 1 (Homo sapiens) (UniProt Q13285)
# Assay: SF1 (NR5A1) inverse agonists, counter-screen for LRH-1 inverse agonist project, cell-based, luminescence, high throughput (AID 651614);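 also: cells cotransfected with StAR promoter reporter and SF1 expression vector; 0% = vehicle on cells with receptor and 100% = vehicle on cells lacking receptor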
# Settings: cell-based SF1 luciferase reporter, at 3.6 µM, hits give high values
# Steroidogenic factor 1 (Homo sapiens), sequence (Q13285 whole entry, looked up): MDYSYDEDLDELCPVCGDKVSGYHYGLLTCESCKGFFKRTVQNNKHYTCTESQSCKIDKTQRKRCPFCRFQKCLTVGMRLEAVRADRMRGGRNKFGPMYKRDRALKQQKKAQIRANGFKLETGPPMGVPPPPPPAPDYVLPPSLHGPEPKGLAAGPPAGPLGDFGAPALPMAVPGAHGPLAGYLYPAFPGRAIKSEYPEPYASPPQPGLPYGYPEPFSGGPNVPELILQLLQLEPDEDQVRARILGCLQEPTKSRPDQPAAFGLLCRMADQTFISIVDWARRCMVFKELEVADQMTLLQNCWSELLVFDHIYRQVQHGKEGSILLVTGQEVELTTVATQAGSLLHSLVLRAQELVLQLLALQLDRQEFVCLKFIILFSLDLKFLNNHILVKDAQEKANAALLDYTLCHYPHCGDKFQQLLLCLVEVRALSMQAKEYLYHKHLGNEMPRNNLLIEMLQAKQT
row,SMILES,inhibition
1,COc1ccc(CCNC(=O)CSc2nnc(CNc3ccc(Cl)cc3)o2)cc1OC,38.9%
2,Cc1cccc(CSC(Nc2ccc(F)cc2)=C(C#N)C#N)c1,29.4%
3,COc1ccc(CCNC(=O)COC(=O)C2CC2C)cc1 (stereo not drawn),48.6% (active)
4,COc1ccc(CCNC(=O)COC(=O)c2cccn2C)cc1,46.3% (active)
5,Cc1ccc(CC(=O)Nc2ccncc2)cc1,64.9% (active)
6,Cc1cc(NC(=O)c2ccc([N+](=O)[O-])o2)ccc1NC(=O)c1ccco1,55.5% (active)
7,Cc1ccc(OCCC(=O)OCC(=O)Nc2ccc(N3CCOCC3)cc2)cc1,46.6% (active)
8,Cc1ccccc1C(=O)NC1CCN(CC(=O)Nc2ccc(Br)cc2)CC1,53.4% (active)
9,COc1ccc(N2C(=O)C(Cl)=C(N3CCOCC3)C2=O)cc1,7.54%
10,O=C1/C(=C/c2ccccc2)CN(C(=O)CCN2CCOCC2)C/C1=C\c1ccccc1,56.7% (active)
11,Oc1c(Cl)cc(CN2CCOCC2)c2cccnc12,6.83%
12,CCC(=O)Nc1ccc(NC(=O)CSc2nc3c(c(=O)n(C)c(=O)n3C)n2CC)cc1,58.3% (active)
13,CCNc1cc(N2CCCC2)ccc1[N+](=O)[O-],44% (active)
14,CC(=O)Nc1cc(-c2ccc(S(C)(=O)=O)cc2)cn2c(-c3ccc(F)cc3)cnc12,33.3%
15,O=C(c1ccco1)N1CCCC(N2CCN(c3cccc(C(F)(F)F)c3)CC2)C1 (stereo not drawn),47.7% (active)
16,Cc1cc(C(=O)N/N=C/c2ccc([N+](=O)[O-])o2)c(C)o1,65.2% (active)
17,CCOC(=O)c1c2c(n(Cc3ccccc3)c1C)C(=O)C(=O)c1ccccc1-2,71.6% (active)
18,O=C(Nc1ccccn1)c1ccc([N+](=O)[O-])o1,59.1% (active)
19,O=C(Nc1ccc(F)cc1)C(c1cc2ccccc2o1)N1CCN(c2cccc(C(F)(F)F)n2)CC1 (stereo not drawn),35.4%
20,CC1(C)CC(=O)C=C(c2ccc3ncccc3c2)C1,52.9% (active)

row,SMILES,inhibition
1,NC(=S)N/N=C/c1ccc(-n2nncc2-c2ccc(Cl)cc2)cc1,56.4% (active)
2,O=C(Cn1cnc2c(nnn2-c2ccccc2)c1=O)NCCc1ccccc1,51% (active)
3,COc1ccc(C2=CC(=O)CC(C)(C)C2)cc1OC,51.9% (active)
4,Cc1cc(C(=O)NC2CCCc3c2cnn3-c2cccc(C)c2C)n(C)n1 (stereo not drawn),58.4% (active)
5,O=C(c1ccccc1)c1cc(-c2ccccn2)c(N2CCOCC2)s1,63.4% (active)
6,Cn1c2c(c(=O)n(C)c1=O)C(C(F)(F)F)(C(F)(F)F)N=C(CCC1CCCCC1)N2,49.6% (active)
7,CCOc1ccc(NC(=O)COC(=O)c2ccc3c(c2)OCCO3)cc1,51.9% (active)
8,COc1cc(NC(=O)Cn2ccsc2=N)c(C)cc1[N+](=O)[O-],58% (active)
9,COc1cccc(COC(=O)C2CC(=O)N(Cc3ccco3)C2)c1OC (stereo not drawn),31%
10,CCOc1ccc(Cc2nnc(SCC(=O)Nc3ccc(C(C)=O)cc3)[nH]c2=O)cc1,40.9%
11,O=C(N/N=C/c1cc2c3c(c1O)CCCN3CCC2)c1ccccc1O,87.2% (active)
12,CCCN1Cc2cccc(C(=O)NC(C)c3cccs3)c2C1=O (stereo not drawn),27.5%
13,Cn1nnnc1Sc1ncnc2scc(-c3ccc(-c4ccccc4)cc3)c12,39.4%
14,C=CCOc1ccccc1CN(C(=O)CCl)c1ccc2c(c1)OCO2,53.5% (active)
15,CCc1cc(=O)oc2cc3occ(-c4ccc(OC)c(F)c4)c3cc12,60.6% (active)
16,N#CCSc1ccccc1NC(=O)CN1C(=O)C2CC=CCC2C1=O (stereo not drawn),60.2% (active)
17,C#CCN(C[C@@H]1[C@@H](OC(=O)NCC2CCCCC2)[C@@H](OC(=O)NCC2CCCCC2)Cn2c(=O)ccc(=O)n21)S(=O)(=O)c1ccc(C)cc1,74.5% (active)
18,O=C(CSc1nc2ccc(F)cc2c(=O)n1-c1ccccc1)Nc1ccc2c(c1)CCC2,47.9% (active)
19,O=[N+]([O-])c1ccc(Sc2nnnn2-c2ccccc2)c(Cl)c1,37.7%
20,Cc1cc2nc(C3CCCCC3)c(Cc3ccsc3)n2c(C)c1Br,37.7%

# — PubChem BioAssay
